From PubChem BioAssay
TMEM16A inh: mouse TMEM16A channel inhibition, primary screen. HEK293 TMEM16A/YFP iodide influx fluorescence, ionomycin. normalized B-score (activity score, 25-100; higher = stronger inhibition) at 10 µM. actives 1.2% (n = 310,000). AID 588511;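 active = ratio plate-corrected score three or more library SD toward inhibition, starting fluorescence score within five deviations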;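 also: score derived from kinetic fluorescence span divided by baseline fluorescence per well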
ANO1 activ: activators or potentiators of mouse TMEM16A chloride channel. Q8BHY3. HEK293 TMEM16A/YFP-H148Q/I152L, iodide quench fluorescence; active compounds read low. actives 0.3% (n = 340,000). B-score at 10 µM;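 active = fluorescence-ratio B-score plate-corrected deviation score at least 3 library SD below zero, with starting fluorescence score within 5 deviations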;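 also: channel opened by trigger with iodide after compound preincubation; score built on the fluorescence ratio of max minus min over baseline; more negative score means more quench and so TMEM16A activation or potentiation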
NOD2 RIPK2 PPI: inhibitors of human NOD2-RIPK2 interaction; AID 624267; CHO BLA complementation NOD2-RIPK2, CCF4 ratio; inhibition, % at 4.98 µM; O43353; actives 0.38% (n = 360,000); in the data active = inhibition above about 21%
TLR9-MyD88 inh: blocks human TLR9 binding to MyD88; AID 504734; inhibition, % at 4.98 µM; Q9NR96+Q99836; actives 0.21% (n = 340,000); CHO BLA complementation TLR9-MyD88, CCF4 FRET ratio;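 active = inhibition above the mean over all tested compounds plus 3 SD, cut at about 21% in these data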
TLR4 MyD88 comp: blocks binding of human TLR4 to MyD88; O00206+Q99836; HeLa CL3-4 TLR4/MyD88 BLA complementation, FRET ratio; inhibition, % at 8.4 µM; actives 0.18% (n = 200,000); AID 861; in the data active = inhibition above about 25%
m5-HT2A agonist: agonists of mouse serotonin 5-HT2A receptor (HTR2A) | activation, % at 7.6 µM | CHO-K1 mHTR2A beta-arrestin complementation, luminescence; percent of 30 µM serotonin response | actives 0.66% (n = 360,000) | P35363;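 active = activation above a run cutoff, the mean activation of all tested compounds plus 3 SD, cut at about 14% in these data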
Target sequence (P35363 whole entry, looked up): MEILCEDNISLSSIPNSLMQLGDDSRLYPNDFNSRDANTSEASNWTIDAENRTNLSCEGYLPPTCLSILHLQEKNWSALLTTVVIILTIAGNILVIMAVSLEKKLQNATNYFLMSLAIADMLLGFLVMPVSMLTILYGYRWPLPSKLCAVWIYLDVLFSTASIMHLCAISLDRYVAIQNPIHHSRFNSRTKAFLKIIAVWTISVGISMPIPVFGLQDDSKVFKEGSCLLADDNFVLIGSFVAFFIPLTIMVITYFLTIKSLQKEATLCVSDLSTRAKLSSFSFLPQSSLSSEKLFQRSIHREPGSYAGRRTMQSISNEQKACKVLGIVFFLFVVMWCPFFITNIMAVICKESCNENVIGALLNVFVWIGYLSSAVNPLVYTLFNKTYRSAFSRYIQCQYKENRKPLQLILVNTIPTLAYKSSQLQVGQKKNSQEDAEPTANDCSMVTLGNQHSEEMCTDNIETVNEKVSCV
MOR ag counter: OPRM1 agonism in mouse HTR2A counterscreen; actives 5.3% (n = 2,300); activation, % at 9.3 µM; AID 624380; U2OS OPRM1 beta-arrestin PathHunter, luminescence; DMSO 0%, DAMGO 9.3 µM 100%; shares compounds with m5-HT2A agonist;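 active = mean activation above the mean of DMSO-only wells plus 3 SD, cut at about 0.5% in these data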
m5-HT2A ag conf: mouse HTR2A agonism confirmed. activation, % at 7.6 µM. CHO-K1 PathHunter beta-arrestin recruitment, luminescence; DMSO 0%, 30 µM serotonin 100%. AID 624381. actives 19% (n = 2,300). shares compounds with m5-HT2A agonist;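 active = mean activation across triplicates above the hit threshold derived in the original primary screen, cut at about 15% in these data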
Large screens that a line does not name were inactive (follow-up assays come after a bar, where shown). The list is not random: actives were taken first. Their share in the collection is about 2.4%.

NC(=O)CSc1nc(-c2ccccc2)nc2ccccc12	none (no result: ANO1 activ, TLR4 MyD88 comp)
CCC(=O)NC(=S)Nc1ccc(NC(=O)COc2ccc(Cl)c(C)c2)cc1	none
Cc1ccc2nc(SCC(=O)Nc3ccc(F)c([N+](=O)[O-])c3)[nH]c2c1	none
COc1ccc(C)cc1N(CC(N)=O)S(=O)(=O)c1ccc(C)cc1	none
CCN(CC)S(=O)(=O)c1ccc2oc(C(=O)O)c(C)c2c1	none
COc1ccc(/C=N/NC(=O)c2ccc(NC(=O)C3CCCCC3)cc2)cc1O	m5-HT2A agonist 20 (no result: TLR4 MyD88 comp) | MOR ag counter inactive | m5-HT2A ag conf inactive
CC(C)C[C@H](NC(=O)N1CCn2c1nc1ccccc12)C(=O)NCc1ccccc1	m5-HT2A agonist 15.4 (no result: TLR4 MyD88 comp) | m5-HT2A ag conf inactive
Cc1ccc(/C=N/c2sc3c(c2C#N)CCCCC3)o1	m5-HT2A agonist 16 | MOR ag counter inactive | m5-HT2A ag conf 16
COc1ccc(/C=C2\CCCC3C2=NC(=S)NC3c2ccc(OC)cc2)cc1 (configuration not stated)	none
CC1CCC/C(=C\c2ccc(O)cc2)C1=O (configuration not stated)	none (no result: TLR4 MyD88 comp)
Cc1ccccc1C(=O)Nc1ccnc(-c2ccncc2)n1	m5-HT2A agonist 20 | MOR ag counter inactive | m5-HT2A ag conf inactive
CCOc1ccccc1OCC(=O)NN=C1CCCC(=O)C1	none (no result: TMEM16A inh, TLR4 MyD88 comp)
COc1ccc(-c2n[nH]c(C)c2-c2ccc(Cl)cc2)c(O)c1OC	m5-HT2A agonist 22 | MOR ag counter inactive | m5-HT2A ag conf inactive
CN(C)/N=C1\C(=O)N(CN2CCN(c3ccccc3)CC2)c2ccccc21	m5-HT2A agonist 21.8 (no result: TMEM16A inh, TLR4 MyD88 comp) | MOR ag counter inactive | m5-HT2A ag conf inactive
Cc1ccc(NC(=O)COc2cccc(C)c2C)cc1S(=O)(=O)N1CCCCCC1	none (no result: TLR4 MyD88 comp)
CC(C)CCNC(=O)C(c1ccc(O)cc1)N(C(=O)C1COc2ccccc2O1)c1cccc(O)c1 (configuration not stated)	none
CCCCNC(=S)NNc1c(Cl)cc(Cl)cc1Cl	none
COc1ccc(OCC(=O)NC(=S)NNC(=O)COc2ccc(Br)cc2Cl)cc1	m5-HT2A agonist 16 | MOR ag counter inactive | m5-HT2A ag conf inactive
Cc1ccc(S(=O)(=O)Nc2ccc(NC(=O)Nc3cccc(C(F)(F)F)c3)cc2)cc1	none
COc1ccc(-n2ncc3c(=O)n(CC(=O)N(C(C)C)C(C)C)cnc32)cc1	m5-HT2A agonist 37 (no result: TLR4 MyD88 comp) | MOR ag counter inactive | m5-HT2A ag conf inactive
O[C@@H](c1cc(C(F)(F)F)nc2c(C(F)(F)F)cccc12)[C@H]1CCCCN1	m5-HT2A agonist 26 (no result: TLR4 MyD88 comp) | MOR ag counter 0.9 | m5-HT2A ag conf inactive
CC(C)(C)NC(=O)COC(=O)c1ccc(Cl)cc1O	none
COc1ccc(C(C(=O)NC2CCCC2)N(Cc2ccccc2)C(=O)c2snc(C(N)=O)c2N)cc1OC (configuration not stated)	m5-HT2A agonist 16 (no result: TLR4 MyD88 comp) | MOR ag counter inactive | m5-HT2A ag conf inactive
COc1cc(O)c(C(=O)O)c(CCc2ccccc2)c1	none (no result: TMEM16A inh, ANO1 activ, TLR4 MyD88 comp)
Nc1c(C(=O)Nc2ccc3c(c2)OCCO3)nnn1Cc1ccccc1Cl	m5-HT2A agonist 18 (no result: TLR4 MyD88 comp) | MOR ag counter inactive | m5-HT2A ag conf inactive
Cc1ccc2c(c1)[C@H]1[C@H](CO2)[C@H](c2ccccc2)[C@]2(C)C(=O)N(CC3CCCO3)CC(=O)N12 (some centres not stated)	m5-HT2A agonist 17.7 (no result: TMEM16A inh, TLR4 MyD88 comp) | MOR ag counter inactive | m5-HT2A ag conf inactive
COc1cccc(CNCCNC(=O)c2nonc2N)c1	m5-HT2A agonist 19 | MOR ag counter inactive | m5-HT2A ag conf inactive
OC(c1cc(C(F)(F)F)nc2c(Cl)cc(Cl)cc12)C1CCCCN1 (configuration not stated)	none (no result: TLR4 MyD88 comp)
CSCCCc1cn([C@@H](CO)C(=O)NCCCCCCCCCCC(=O)N2CCNCC2)nn1	m5-HT2A agonist 24 (no result: TLR4 MyD88 comp) | MOR ag counter inactive | m5-HT2A ag conf inactive
C[C@H](CO)N1C[C@H](C)[C@H](CN(C)Cc2cccc(O)c2)OCc2ccccc2-c2c(n(C)c3ccccc23)C1=O	m5-HT2A agonist 23 (no result: TMEM16A inh, ANO1 activ, TLR4 MyD88 comp) | MOR ag counter inactive | m5-HT2A ag conf 32
CCc1nn(C(C)C(=O)NCCc2ccc(OC)c(OC)c2)c(=O)c2cc3occc3n12 (configuration not stated)	none
COc1ccc(C2=NN(C(=O)CCC(=O)O)C(c3ccc([N+](=O)[O-])cc3)C2)cc1 (configuration not stated)	m5-HT2A agonist 19 (no result: TLR4 MyD88 comp) | MOR ag counter inactive | m5-HT2A ag conf inactive
O=C(NC1(C(F)(F)F)NC(=O)N(c2ccc(F)cc2)C1=O)c1cccs1 (configuration not stated)	m5-HT2A agonist 18 | MOR ag counter inactive | m5-HT2A ag conf inactive
Cc1ccc(NC(=O)CN2CCOCC2)cc1	m5-HT2A agonist 14 (no result: TLR4 MyD88 comp) | MOR ag counter inactive | m5-HT2A ag conf inactive
CSc1ncc(Cl)c(C(=O)Nc2cccc3ccccc23)n1	none
CN(CC(=O)Nc1ccc(N2CCOCC2)cc1)C(=O)c1cc2c(s1)CCCC2	none (no result: TMEM16A inh, TLR4 MyD88 comp)
CCN(c1ccc(OC)cc1)S(=O)(=O)c1ccc2c(c1)CCN2C(=O)CCC(=O)O	m5-HT2A agonist 14 | MOR ag counter inactive | m5-HT2A ag conf inactive
CCN(CC(=O)NC1CC1)S(=O)(=O)c1ccc(C)cc1	m5-HT2A agonist 15.3 (no result: TLR4 MyD88 comp) | MOR ag counter inactive | m5-HT2A ag conf inactive
Cc1ccc(/C=N/NC(=O)CN2C(=O)CSc3ccccc32)o1	m5-HT2A agonist 20 (no result: TLR4 MyD88 comp) | MOR ag counter inactive | m5-HT2A ag conf inactive
Cc1ccc(OCC(O)Cn2c(NCCc3ccccc3)nc3c2c(=O)[nH]c(=O)n3C)cc1 (configuration not stated)	none
O=C(N/N=C\c1cn(-c2ccccc2)nc1-c1ccccc1)c1ccc(Br)o1	none
CC(=O)c1cccc(-c2ccnc3c2CC(C(=O)NCCC(F)(F)F)O3)c1 (configuration not stated)	none (no result: TMEM16A inh, ANO1 activ, TLR9-MyD88 inh, TLR4 MyD88 comp)
COc1ccc(N(C)S(=O)(=O)c2cccc(C(=O)Nc3nc(C)c(C(C)=O)s3)c2)cc1	m5-HT2A agonist 16 (no result: TMEM16A inh, TLR4 MyD88 comp) | MOR ag counter inactive | m5-HT2A ag conf inactive
COCCN(Cc1ccccc1)C(=O)c1cc(-c2ccc(OC)c(OC)c2)nc2ccccc12	m5-HT2A agonist 17.2 (no result: TLR4 MyD88 comp) | MOR ag counter inactive | m5-HT2A ag conf inactive
Cc1nc(NCCc2ccc(S(N)(=O)=O)cc2)c2c(C)c(C)sc2n1	m5-HT2A agonist 16 | MOR ag counter inactive | m5-HT2A ag conf inactive
O=c1cc(CSc2ccccc2)[nH]c(=S)[nH]1	none
Cc1ccc(C(=O)NCC(=O)N(C)Cc2ccccc2C)s1	m5-HT2A agonist 19 (no result: TMEM16A inh, ANO1 activ, TLR4 MyD88 comp) | MOR ag counter inactive | m5-HT2A ag conf inactive
